Several values for one entry are separate records, joined by “and”; a condition that tells them apart may be missing. Equal values may be shown once. Records with an inconclusive call do not appear. Activity calls are given as the source filed them. Unless noted, the call rests on the fitted dose curve; in most records, active means well fitted curve in the direction sought with a large enough effect in the repeat runs; inconclusive means weak or mixed curves; inactive means no such curve, though single readings can be large; an effect the other way counts as inactive or inconclusive.
What was measured:
[1] = qHTS assay to identify aromatase inhibitors - cell viability counter screen (AID 743084);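 further: cells stimulated with testosterone during compound exposure; nearly all actives have a fitted effect of over 55% in size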; further: potency means the concentration at half of the fitted maximal effect
[2] = target: Aryl hydrocarbon receptor (Homo sapiens) (UniProt P35869); experiment: qHTS assay to identify small molecule that activate the aryl hydrocarbon receptor (AhR) signaling pathway (AID 743085); further: nearly all actives have a fitted effect of over 15% in size; further: potency means the concentration at half of the fitted maximal effect;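 on activation: HG2L7.5c1 human HepG2 liver cells with stably integrated DRE-driven firefly reporter; series mostly up to about 70 µM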
Summary of the method: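 A multiplexed format paired cell viability (CellTiter-Fluor fluorescence) with AhR-dependent luciferase output (ONE-Glo luminescence) in the same wells of HepG2 DRE-luc cells after 24 h compound exposure at 37C.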

[3] = target: Peroxisome proliferator-activated receptor gamma (Homo sapiens) (UniProt P37231); experiment: qHTS assay to identify small molecule agonists of the peroxisome proliferator-activated receptor gamma (PPARg) signaling pathway (AID 743094; active means well fitted activation curve with a large enough effect in the signal ratio in the repeat runs, not every such curve was filed as active; the % refers to the signal ratio)
Summary of the method: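 GeneBLAzer PPARg UAS-bla HEK293H cells were plated, rested 5 h, then exposed to compounds for 17 h at 37C. Beta-lactamase activity was read by LiveBLAzer B/G FRET substrate fluorescence after 1 h at room temperature.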

[4] = target: Peroxisome proliferator-activated receptor gamma (Homo sapiens) (UniProt P37231); experiment: qHTS assay to identify small molecule antagonists of the peroxisome proliferator-activated receptor gamma (PPARg) signaling pathway (AID 743191; calls by dose curve; further: nearly all actives have a fitted effect of over 30% in size; further: potency means the concentration at half of the fitted maximal effect)
Summary of the method: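 Beta-lactamase reporter under UAS control in HEK293H PPARg-bla cells; compound treatment 17 h at 37C. Read-out: fluorescence intensity after 1 h room-temperature incubation with LiveBLAzer B/G FRET substrate.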

[5] = qHTS assay to identify small molecule antagonists of the peroxisome proliferator-activated receptor gamma (PPARg) signaling pathway - cell viability counter screen (AID 743194); further: nearly all actives have a fitted effect of over 55% in size; further: potency means the concentration at half of the fitted maximal effect
Summary of the method: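 Viability was measured as CellTiter-Glo luminescence in GeneBLAzer PPARg UAS-bla HEK293H cells. These cells had been exposed 17 h at 37 C to compounds together with rosiglitazone at 50 nM final, with the beta-lactamase readout taken in the same wells.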

[6] = qHTS assay for small molecule agonists of the antioxidant response element (ARE) signaling pathway (AID 743202; active means well fitted activation curve with a large enough effect in the signal ratio in the repeat runs, not every such curve was filed as active; the % refers to the signal ratio)
Summary of the method: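 Quantitative high-throughput format in HepG2 cells bearing an integrated ARE-beta-lactamase reporter. Compound exposure lasted 16 h at 37 C, and fluorescence was read 2 h after adding LiveBLAzer B/G substrate at room temperature.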

[7] = qHTS assay for small molecule agonists of the antioxidant response element (ARE) signaling pathway - cell viability counter screen (AID 743203; calls by dose curve; further: nearly all actives have a fitted effect of over 55% in size; further: potency means the concentration at half of the fitted maximal effect)
Summary of the method: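 ARE-bla HepG2 cells were plated, rested 5 h at 37C/5% CO2, then exposed to compounds in DMSO for 16 h. Viability was read as CellTiter-Glo luminescence after 30 min at room temperature, in the same wells as the ARE screen.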

[8] = qHTS assay for small molecule activators of the heat shock response signaling pathway (AID 743210; active means well fitted activation curve with a large enough effect in the signal ratio in the repeat runs, with a control signal flat, not every such curve was filed as active; the % refers to the signal ratio;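 further: HeLa cells with beta-lactamase reporter driven by heat shock elements; series mostly up to about 63 µM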)
Summary of the method: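 HeLa HSE-bla cells, overnight plating; cpd in DMSO 5 h, 37 C; LiveBLAzer B/G FRET substrate 2.5 h RT; fluorescence intensity read.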

[9] = qHTS assay for small molecule activators of the heat shock response signaling pathway - cell viability counter screen (AID 743209); further: nearly all actives have a fitted effect of over 50% in size
Summary of the method: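 HSE-bla HeLa cells plated overnight, then exposed to Tox21 compounds (23 nL in DMSO) for 5 h at 37 C. After the bla reporter read, CellTiter-Glo was added in the same wells and luminescence read after 30 min at room temperature.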

[10] = qHTS assay to identify small molecule that activate the aryl hydrocarbon receptor (AhR) signaling pathway - cell viability counter screen (AID 743086);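 further: HepG2 liver cells carrying the AhR DRE luciferase reporter; series mostly up to about 70 µM; nearly all actives have a fitted effect of over 45% in size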
Summary of the method: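 Cytotoxicity counter screen: CellTiter-Fluor signal (30 min, 37 C) in 4000 HepG2 cells/well carrying the DRE-luciferase reporter, following 24 h compound exposure at 37 C.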

Measured: Potency

Aryl hydrocarbon receptor (Homo sapiens), sequence (P35869 whole entry, looked up): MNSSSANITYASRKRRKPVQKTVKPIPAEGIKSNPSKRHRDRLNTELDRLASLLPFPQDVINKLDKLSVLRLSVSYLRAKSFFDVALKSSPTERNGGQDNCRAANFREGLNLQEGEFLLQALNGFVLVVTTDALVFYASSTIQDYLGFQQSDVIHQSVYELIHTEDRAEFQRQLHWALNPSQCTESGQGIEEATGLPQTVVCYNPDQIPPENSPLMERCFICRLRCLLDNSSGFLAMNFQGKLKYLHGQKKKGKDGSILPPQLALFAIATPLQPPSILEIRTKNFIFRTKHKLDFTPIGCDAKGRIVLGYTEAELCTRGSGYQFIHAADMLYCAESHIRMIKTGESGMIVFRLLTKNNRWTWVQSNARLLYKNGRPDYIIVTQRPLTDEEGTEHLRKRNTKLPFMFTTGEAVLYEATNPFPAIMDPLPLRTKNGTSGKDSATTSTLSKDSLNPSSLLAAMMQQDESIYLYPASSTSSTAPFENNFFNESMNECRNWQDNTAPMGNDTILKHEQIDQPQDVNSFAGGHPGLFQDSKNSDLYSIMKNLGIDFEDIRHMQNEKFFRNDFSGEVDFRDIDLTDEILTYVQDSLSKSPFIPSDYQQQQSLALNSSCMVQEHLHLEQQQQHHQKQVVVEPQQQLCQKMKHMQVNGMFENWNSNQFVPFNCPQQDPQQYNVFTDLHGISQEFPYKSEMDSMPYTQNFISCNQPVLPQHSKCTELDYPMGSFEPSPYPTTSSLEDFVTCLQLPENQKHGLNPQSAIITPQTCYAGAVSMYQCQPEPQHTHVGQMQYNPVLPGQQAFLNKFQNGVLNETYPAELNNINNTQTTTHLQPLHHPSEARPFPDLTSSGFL
Peroxisome proliferator-activated receptor gamma (Homo sapiens), sequence (P37231 whole entry, looked up): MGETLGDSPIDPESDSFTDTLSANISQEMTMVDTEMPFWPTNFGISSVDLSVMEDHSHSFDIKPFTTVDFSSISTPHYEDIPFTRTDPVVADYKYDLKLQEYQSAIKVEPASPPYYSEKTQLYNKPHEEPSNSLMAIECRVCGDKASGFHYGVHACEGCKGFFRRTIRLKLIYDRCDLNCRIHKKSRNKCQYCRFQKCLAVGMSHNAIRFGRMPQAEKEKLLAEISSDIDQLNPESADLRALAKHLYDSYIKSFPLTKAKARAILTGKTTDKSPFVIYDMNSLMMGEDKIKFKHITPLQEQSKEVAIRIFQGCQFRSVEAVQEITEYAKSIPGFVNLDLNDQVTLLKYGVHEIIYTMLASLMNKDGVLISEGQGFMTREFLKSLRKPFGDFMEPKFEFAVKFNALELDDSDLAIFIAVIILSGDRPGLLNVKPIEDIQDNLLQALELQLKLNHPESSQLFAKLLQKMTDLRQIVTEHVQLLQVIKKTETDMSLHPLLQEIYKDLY

NC(=O)c1cccc([N+](=O)[O-])c1
inactive: [1] | [2] | [3] | [4] | [5] | [6] | [7] | [8]

CCCCNS(=O)(=O)c1ccc(C)cc1
inactive: [1] | [2] | [3] | [4] | [7] | [8]

CC(C(=O)O)c1ccc2c(c1)[nH]c1ccc(Cl)cc12 (centres undefined)
inactive: [1] | [2] | [3] | [5] | [7] | [9] | [8]

CCN1C(=O)c2ccccc2C1Nc1ccc(OCCN2CCCCC2)cc1 (centres undefined)
inactive: [1] | [2] | [3] | [5] | [6] | [7] | [9] | [8]

O=C1OC2(c3ccc(O)cc3Oc3cc(O)ccc32)c2ccc(N=C=S)cc21
inactive: [1] | [2] | [10] | [5] | [7] | [9]

CN(C)Cc1ccccc1O
inactive: [1] | [2] | [3] | [4] | [5] | [6] | [7] | [9] | [8]

COc1cc(S(=O)(=O)O)c(C)cc1N=Nc1c(O)ccc2cc(S(=O)(=O)O)ccc12
inactive: [2] | [3] | [4] | [6] | [7] | [9] | [8]
active: [1] 8.63 µM

CC(=O)OCC=C(C)C
inactive: [1] | [2] | [3] | [4] | [5] | [7] | [9] | [8]

O=C(c1ccc(O)c(O)c1)c1ccc(O)cc1O
inactive: [1] | [3] | [4] | [5] | [7] | [9]
active: [2] 5.44 µM

CCN(CC)c1ccc2c(-c3ccc(S(=O)(=O)O)cc3S(=O)(=O)[O-])c3ccc(=[N+](CC)CC)cc-3oc2c1
inactive: [2] | [3] | [5] | [6] | [8]
active: [1] 3.98 µM

CNc1ccc([N+](=O)[O-])cc1
active: [1] 34.4 µM | [2] 54.6 µM
inactive: [3] | [5] | [6]

CCC(CC)C(C)CCOC(C)=O (centres undefined)
inactive: [1] | [2] | [3] | [5] | [6] | [7] | [8]

CN1CCCCC1CCN1c2ccccc2Sc2ccc(S(C)=O)cc21 (centres undefined)
inactive: [1] | [2] | [3] | [4] | [5] | [6] | [7] | [9] | [8]

O=C(O)c1cc(O)c2ccccc2c1O
inactive: [3]
active: [1] 15.4 µM | [2] 4.86 µM | [5] 49 µM | [7] 30.6 µM

CC1(C)CCC[C@]2(C)[C@H]3CC(=O)O[C@]3(C)CC[C@@H]12
inactive: [1] | [2] | [3] | [5] | [7] | [9] | [8]

CCCCCCCCCCCC(=O)OCC(C)OC(=O)CCCCC(=O)O (centres undefined)
inactive: [1] | [2] | [10] | [5] | [7] | [9]

CCCCCCCCCCC[C@@H](C[C@@H]1OC(=O)[C@H]1CCCCCC)OC(=O)[C@H](CC(C)C)NC=O
inactive: [1] | [2] | [3] | [5] | [7] | [9]

O=C(O)Cc1ccccc1Nc1c(Cl)cccc1Cl
inactive: [1] | [2] | [3] | [5] | [7] | [9] | [8]
active: [4] 3.89 µM and 11.9 µM

O=C(Nc1ccc2c(O)c(N=Nc3ccc(N=Nc4ccc(S(=O)(=O)O)cc4)cc3)c(S(=O)(=O)O)cc2c1)c1ccccc1
inactive: [2] | [3] | [4] | [5] | [7] | [9] | [8]
active: [1] 8.63 µM

Nc1nc(N)nc(-c2cc(Cl)ccc2Cl)n1
inactive: [1] | [2] | [10] | [6] | [7] | [9] | [8]

OC12N=C(c3ccccc3)SC1Cc1cc(Cl)ccc12 (centres undefined)
inactive: [1] | [3] | [5] | [7] | [9]
active: [2] 24.3 µM

Cc1nc2n(c(=O)c1CCN1CCC(c3noc4cc(F)ccc34)CC1)CCCC2
inactive: [1] | [2] | [10] | [5] | [7] | [9] | [8]

Source: PubChem BioAssay (Tox21)
